In PubChem BioAssay (NCATS):
A number with no mark means an inactive call. Active and inactive are the calls of the source. Calls follow the shape of the dose curve; as a rule, active = well fitted cell-killing curve with a large enough effect; inconclusive = small, poorly fitted or top-dose-only effect; inactive = flat fitted curve, though single readings scatter.

assay: Cell Viability - LYMP1-002 - Assay at 24 hr (AID 993); details: LYMP1-002 lymphoblastoid cells viability; series mostly up to 92.2 µM; activity change, negative = cytotoxicity: at the top concentration
Procedure, shortened: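 qHTS cytotoxicity at 24 h: CellTiter-Glo ATP luminescence in lymphoblastoid line LYMP1-002 incubated with compound at 37 °C. Concentration-response modeled with the Hill equation for AC50; tetraoctylammonium bromide served as positive control.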
% is scaled to controls: 0 for no effect and ±100 for the full control effect; potency is read from the fitted curve at half-maximal effect.

Row | SMILES | Potency | activity change, negative = cytotoxicity [%]
1 | Nc1ccc(O)cc1 | 39.8 µM (active) | –
2 | Nc1cccc2c(N)cccc12 | – | -6.53
3 | O=C(c1ccccc1)c1ccccc1 | – | -2.71
4 | CC(=O)OC/C=C(C)/C=C/C=C(C)/C=C/C1=C(C)CCCC1(C)C | – | -16.4
5 | Cc1cc(C(C)(C)C)c(O)c(C(C)(C)C)c1 | – | 2.14
6 | Oc1ccccc1 | – | -3.09
7 | CCCC(=O)c1cc(O)c(O)cc1O | – | -11.8
8 | Brc1ccccc1-c1ccccc1 | – | 2.71
9 | CC(C)(c1ccc(O)cc1)c1ccc(O)cc1 | inactive | –
10 | C1=CC2C3C=CC(C3)C2C1 (centres undefined) | – | -6.45
11 | CCCCC(CC)COC(=O)c1ccccc1C(=O)O (centres undefined) | – | -3.12
12 | O=C(NO)c1ccccc1 | – | -6.37
13 | CC(C)C(C)(C)C(C)(C)C(C)(C)S | – | 4.58
14 | c1ccc2occc2c1 | – | -2.77
15 | Cc1ccc(O)cc1 | – | -2.98
16 | CCCCCCCCCCCCCCCC[n+]1ccccc1 | 15.8 µM (active) | –
17 | OCc1c[nH]c2ccccc12 | – | 0.218
18 | O=C(Oc1ccccc1)c1ccccc1O | – | 6.1
19 | COc1cc(C=O)ccc1O | – | -1.16
